Test results from PubChem BioAssay (Tox21).
Where “and” joins values, the source holds several entries; their conditions need not be identical. Identical values can stand only once. Inconclusive results are not listed. A call without a number means that no potency is given here. Where a structure was tested more than once in an assay, its records may differ in their call. Calls of active or inactive are those of the source. Unless noted, calls follow the shape of the dose curve; as a rule, active = well fitted curve in the direction sought with a large enough effect in the repeat runs; inconclusive = weak or mixed curves; inactive = no such curve, though single readings can be large; an effect the other way counts as inactive or inconclusive. Starred links: 1 amine or outer side, 2 acyl side, 3 side chain; linkers in the order of their positions; H or OH if unused. Positions of bridges follow the written chain, without caps; N, C: chain ends. Non-standard residues stand in square brackets, D forms with d. Residues, ends and D or L forms follow the SMILES beside them. Chains are numbered I, II in the order given. Actinocin(9to1) = Cc1c2oc3c(C)ccc(C(=O)[*:1])c3nc-2c(C(=O)[*:2])c(N)c1=O; NMeV = CN[C@H](C(=O)O)C(C)C; Sar = CNCC(=O)O

Columns and labels:
[1] = qHTS assay to identify small molecule agonists of the vitamin D receptor (VDR) signaling pathway - cell viability counter screen (AID 743224); also: nearly all actives have a fitted effect of over 50% in size; also: potency is read from the fitted curve at half-maximal effect
Outline: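 Counter screen run in the same wells as the VDR-bla reporter assay: CellTiter-Glo luminescence, 30 min at room temperature, after 16 h compound treatment at 37C of cells pre-plated for 4 h.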

[2] = qHTS assay to identify small molecule agonists of the NFkB signaling pathway - cell viability counter screen (AID 1159515; calls by dose curve; also: nearly all actives have a fitted effect of over 55% in size; also: potency is read from the fitted curve at half-maximal effect)
Outline: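 Read by CellTiter-Glo luminescence (30 min, room temperature) in the wells also used for the beta-lactamase FRET read. ME-180 NFkB-bla cells at 2,000 per well were plated overnight, then exposed to compound for 5 hr at 37 C.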

[3] = qHTS assay to identify small molecule agonists of the endoplasmic reticulum stress response signaling pathway - cell viability counter screen (AID 1159517; calls by dose curve; also: nearly all actives have a fitted effect of over 50% in size; also: potency is read from the fitted curve at half-maximal effect)
Outline: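 Cytotoxicity of test compounds toward ESRE-bla HeLa cells was assessed after 5 hr exposure. The luminescent CellTiter-Glo signal was measured 30 min after reagent addition.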

[4] = molecular target: Nuclear receptor ROR-gamma (Homo sapiens) (UniProt P51449); assay: qHTS assay to identify small molecule antagonists of the retinoid-related orphan receptor gamma (ROR-gamma) signaling pathway (AID 1159521; also: nearly all actives have a fitted effect of over 50% in size; also: potency is read from the fitted curve at half-maximal effect)
Outline: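 Tet-on RORγ CHO cells carrying a ROR response element–luciferase reporter were pretreated with compounds for 2 h, then induced with 1 uM (final) doxycycline hyclate for 16 h at 37 C. Antagonism was read as decreased ONE-Glo luminescence.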

[5] = qHTS assay to identify small molecule agonists of the AP-1 signaling pathway - cell viability counter screen (AID 1159525; calls by dose curve; also: nearly all actives have a fitted effect of over 55% in size; also: potency is read from the fitted curve at half-maximal effect)
Outline: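 Each titration point was normalised to DMSO and tetra n-octyl ammonium bromide controls. The read was Cell Titer Glo luminescence after 30 min at RT, following 5 h compound exposure of ME-180 AP-1-bla cells at 37 °C.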

[6] = qHTS assay to identify small molecule agonists of the RXR signaling pathway - cell viability counter screen (AID 1159529); also: nearly all actives have a fitted effect of over 50% in size; also: potency is read from the fitted curve at half-maximal effect
Outline: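 RXR-alpha-UAS-bla HEK 293T cells in medium with 2% charcoal-stripped FBS were preincubated 5 hr, then exposed to compounds for 16 hr at 37 C. Viability was read as CellTiter-Glo luminescence after 30 min at room temperature.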

[7] = qHTS assay to identify small molecule antagonists of the retinoic acid receptor (RAR) signaling pathway (AID 1159552; also: nearly all actives have a fitted effect of over 50% in size; also: potency is read from the fitted curve at half-maximal effect)
Outline: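 RARE-luc C3RL4 cells; cpds + 1 uM (final) retinol, 6 hr, 37 C/5% CO2; luciferase reagent, 30 min RT, luminescence readout. Inhibitors of retinol-driven signal scored.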

[8] = qHTS assay to identify small molecule antagonists of the estrogen related receptor (ERR) signaling pathway from Tox21 library - cell viability counter screen (AID 1224834); also: nearly all actives have a fitted effect of over 30% in size; also: potency is read from the fitted curve at half-maximal effect
Outline: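 CellTiter-Fluor fluorescence, read after 30 min at 37 C, measures viability of ERR cells. Cells plated at 2,000/well and incubated 6 h before pin-tool compound addition, then exposed 17.5 hours at 37 C.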

[9] = qHTS assay to identify small molecule antagonists of the retinoid acid receptor (RAR) signaling pathway - cell viability counter screen (AID 1159551); also: nearly all actives have a fitted effect of over 35% in size; also: potency is read from the fitted curve at half-maximal effect
Outline: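 Cytotoxicity counter screen: ATP content quantified by CellTiter-Glo luminescence in C3RL4 cells treated 6 hr at 37 C with compound and retinol (1 uM final). Cells plated at 1,000/well and cultured overnight before dosing.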

[10] = qHTS assay to identify small molecule antagonists of the vitamin D receptor (VDR) signaling pathway - cell viability counter screen (AID 743225); also: nearly all actives have a fitted effect of over 50% in size; also: potency is read from the fitted curve at half-maximal effect
Outline: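 VDR-bla HEK 293T cells, 4 h pre-incubation at 37C, then compound plus 1-alpha,25-dihydroxyvitamin D3 (3 nM final) for 16 h. After the beta-lactamase FRET read, CellTiter-Glo was added to the same wells; luminescence after 30 min at room temperature.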

[11] = qHTS assay to identify small molecule antagonists of the retinoid-related orphan receptor gamma (ROR-gamma) signaling pathway - cell viability counter screen (AID 1159520); also: nearly all actives have a fitted effect of over 50% in size; also: potency is read from the fitted curve at half-maximal effect
Outline: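 Tet-on ROR gamma CHO cells (1,000/well) were plated 4 hr, given compounds in DMSO for 2 hr at 37 C, then induced with 1 uM final doxycycline for 16 hr. Viability was read as ATP by CellTiter-Glo luminescence after 30 min.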

[12] = qHTS assay to identify small molecule agonists of the retinoic acid receptor (RAR) signaling pathway (AID 1159553); also: potency is read from the fitted curve at half-maximal effect
Outline: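 Luminescence was measured 30 min after luciferase reagent addition at room temperature. Before that, C3RL4 reporter cells (1,000 per well, plated overnight) were treated with compound for 6 hr at 37 C and 5% CO2.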

[13] = qHTS assay to identify small molecule agonists of the AP-1 signaling pathway (AID 1159526; calls by dose curve; also: potency is read from the fitted curve at half-maximal effect)
[14] = molecular target: Retinoic acid receptor RXR-alpha (Homo sapiens) (UniProt P19793); assay: qHTS assay to identify small molecule agonists of the RXR signaling pathway (AID 1159527; calls by dose curve; also: nearly all actives have a fitted effect of over 35% in size)
Outline: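 GeneBLAzer RXR-alpha-UAS-bla HEK 293T cells in medium with 2% charcoal-stripped FBS, pre-incubated 5 hr at 37 C, then exposed to compounds 16 hr. Beta-lactamase reporter read by FRET substrate, 2 hr room temperature, 460/530 nm emission.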

[15] = qHTS assay to identify small molecule antagonists of the estrogen related receptor (ERR) signaling pathway (AID 1224819)
Outline: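 LOPAC library screened for antagonism as reduced One-Glo luminescence in ERR reporter cells (2,000/well). Compounds were added after 6 h pre-incubation and left 18 h at 37C; reading followed a 30 min room-temperature reagent step.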

[16] = qHTS assay to identify small molecule agonists of the estrogen related receptor (ERR) signaling pathway (AID 1224820)
Outline: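 Following a 6 h settling period, 2,000 ERR cells per well receive DMSO-dissolved compounds by pin tool and incubate 18 h at 37 C; agonist activity is scored from One-Glo luminescence read 30 min post-addition.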

[17] = tested on: estrogen-related receptor alpha (ERRalpha) with PGC-1alpha coactivator, human; assay: qHTS assay to identify small molecule antagonists of the estrogen related receptor signaling pathway with the pleiotropic PPARgamma coactivator (PGC) (AID 1224821; calls by dose curve; also: nearly all actives have a fitted effect of over 50% in size; also: potency is read from the fitted curve at half-maximal effect)
Outline: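 Screening used NTP's PGC/ERR cells, dosed via pin tool with compound in DMSO alongside positive and negative controls. After 18 h at 37 C, One-Glo reagent sat 30 min at room temperature before luminescence detection.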

[18] = qHTS assay to identify small molecule antagonists of the estrogen related receptor signaling pathway with the pleiotropic PPARgamma coactivator (PGC) cell viability counter screen (AID 1224822; also: potency is read from the fitted curve at half-maximal effect)
Outline: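 Viability counter-screen read by fluorescence intensity after 30 min with CellTiter-Fluor at 37 C; PGC/ERR reporter cells were exposed to compounds for 17.5 h at 37 C following a 6 h preincubation.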

[19] = qHTS assay to identify small molecule agonists of the estrogen related receptor signaling pathway with the pleiotropic PPARgamma coactivator (PGC) (AID 1224823)
Outline: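 In this quantitative high-throughput screen, an 18 h, 37 C treatment of PGC/ERR cells with compounds in DMSO preceded a One-Glo luminescence read taken after 30 min at room temperature.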

Chain of Retinoic acid receptor RXR-alpha (Homo sapiens) (P19793 whole entry, looked up): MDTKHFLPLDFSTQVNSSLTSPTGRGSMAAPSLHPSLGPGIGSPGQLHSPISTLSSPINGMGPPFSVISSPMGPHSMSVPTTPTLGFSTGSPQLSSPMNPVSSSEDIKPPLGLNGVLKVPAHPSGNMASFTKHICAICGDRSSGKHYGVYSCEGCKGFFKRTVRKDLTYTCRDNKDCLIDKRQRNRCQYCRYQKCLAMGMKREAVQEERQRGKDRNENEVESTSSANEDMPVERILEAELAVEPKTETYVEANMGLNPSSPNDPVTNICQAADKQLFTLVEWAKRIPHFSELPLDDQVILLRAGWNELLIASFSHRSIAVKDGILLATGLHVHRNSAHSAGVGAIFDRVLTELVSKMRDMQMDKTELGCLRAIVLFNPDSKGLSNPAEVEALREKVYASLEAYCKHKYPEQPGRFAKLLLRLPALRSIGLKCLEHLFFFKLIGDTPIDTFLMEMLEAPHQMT

SMILES	Potency [1]	Potency [2]	Potency [3]	Potency [4]	Potency [5]	Potency [6]	Potency [7]	Potency [8]	Potency [9]	Potency [10]	Potency [11]	Potency [12]	Potency [13]	Potency [14]	Potency [15]	outcome [16]	Potency [17]	Potency [18]	outcome [19]
Oc1c(Cl)cc(Cl)c(Cl)c1Cc1c(O)c(Cl)cc(Cl)c1Cl	24.5 µM (active) and 21.9 µM (active) and 2.66 µM (active)	34.6 µM (active) and 43.6 µM (active)	17.3 µM (active) and 49 µM (active)	966 nM (active) and 1.37 µM (active) and 841 nM (active)	27.5 µM (active)	34.6 µM (active) and 49 µM (active) and 19 µM (active)	24.3 µM (active) and 15 µM (active)	13.6 µM (active) and 13.7 µM (active) and 8.41 µM (active)											
Cc1cc(OCCOCC[N+](C)(C)Cc2ccccc2)ccc1C(C)(C)CC(C)(C)C	17.3 µM (active) and 26.6 µM (active)	38.7 µM (active) and 26.8 µM (active)	19.4 µM (active)	60.8 µM (active) and 29.8 µM (active)	34.5 µM (active) and 26.8 µM (active)		48.3 µM (active) and 29.8 µM (active)	54.2 µM (active) and 16.8 µM (active)	60.8 µM (active) and 29.8 µM (active)										
CCCCCCCCCCCCc1ccccc1O	10.8 µM (active) and 19.5 µM (active)	19.2 µM (active) and 21.9 µM (active)	17.2 µM (active) and 24.5 µM (active)	67.7 µM (active) and 24.3 µM (active)	13.6 µM (active) and 17.4 µM (active)		47.9 µM (active) and 54.5 µM (active)	43.3 µM (active)	61.1 µM (active)										
CC[C@H]1CN2CCc3cc(OC)c(OC)cc3[C@@H]2C[C@@H]1C[C@H]1NCCc2cc(OC)c(OC)cc21	19.6 µM (active) and inactive	inactive	6.94 µM (active) and 4.25 µM (active)	173 nM (active) and 750 nM (active)	inactive	inactive		15.4 nM (active) and 84.1 nM (active)		inactive									
c1cc(C(c2ccc(OCC3CO3)cc2)C(c2ccc(OCC3CO3)cc2)c2ccc(OCC3CO3)cc2)ccc1OCC1CO1 (stereo unspecified)	inactive	inactive	inactive		inactive	inactive	inactive	inactive	inactive		inactive	8.96 µM (active) and 27.3 µM (active)							
Nc1cc(Cl)c(-c2cc(Cl)c(N)cc2Cl)cc1Cl	49 µM (active)	48.9 µM (active) and 54.9 µM (active)	54.9 µM (active)	7.69 µM (active) and 7.7 µM (active)		17.4 µM (active)		48.5 µM (active) and 30.6 µM (active)	30.6 µM (active)	21.9 µM (active)	61.1 µM (active)	inactive							
Cc1c2oc3c(C)ccc(C(=O)N[C@@H]4C(=O)N[C@H](C(C)C)C(=O)N5CCC[C@H]5C(=O)N(C)CC(=O)N(C)[C@@H](C(C)C)C(=O)O[C@@H]4C)c3nc-2c(C(=O)N[C@@H]2C(=O)N[C@H](C(C)C)C(=O)N3CCC[C@H]3C(=O)N(C)CC(=O)N(C)[C@@H](C(C)C)C(=O)O[C@@H]2C)c(N)c1=O (I: T[dV]P[Sar][NMeV] / II: T[dV]P[Sar][NMeV]; ester I:1-I:C, II:1-II:C; linker I:N-II:N via Actinocin(9to1))	26.8 µM (active) and inactive	inactive	26.8 nM (active) and 107 nM (active)	29.8 nM (active) and 188 nM (active)	inactive	inactive	16.8 nM (active) and 10.6 nM (active)	7.48 µM (active) and 188 nM (active)		inactive									
CCn1c2ccccc2c2cc(N)ccc21	inactive	inactive	inactive	19.1 µM (active)					inactive	inactive	inactive		inactive	inactive					
CC(C)(c1ccccc1)c1ccc(Nc2ccc(C(C)(C)c3ccccc3)cc2)cc1	inactive	inactive	inactive	24.3 µM (active) and inactive		inactive	inactive		inactive	inactive	inactive	inactive							
Cc1c(O)cccc1C(=O)N[C@@H](CSc1ccccc1)[C@H](O)CN1C[C@H]2CCCC[C@H]2C[C@H]1C(=O)NC(C)(C)C	15.1 µM (active) and 26.6 µM (active)	inactive	inactive	23.7 µM (active) and 9.44 µM (active)	inactive			8.41 µM (active) and 11.9 µM (active)	inactive				inactive		19.6 µM (active)	inactive	inactive	10.6 µM (active)	inactive
Nc1nc2ccccc2[nH]1	inactive	inactive	inactive		inactive	inactive	inactive	inactive	inactive	inactive	inactive			inactive					
CCCCCCC(O)CCCCCCCCCCC(=O)O (stereo unspecified)	19.6 µM (active) and 11 µM (active)	inactive	inactive		inactive		inactive		inactive		inactive	inactive		inactive					
CCN(CC)c1ccc2c(C)cc(=O)oc2c1	inactive	inactive	inactive	inactive		inactive	inactive		inactive	inactive	inactive	inactive							
CCN(CC)C(=S)SSC(=S)N(CC)CC	110 nM (active) and 39.8 nM (active) and 188 nM (active)	1 µM (active) and inactive	inactive	344 nM (active) and 44.3 nM (active) and 188 nM (active)		199 nM (active) and 213 nM (active)		243 nM (active) and 88.4 nM (active) and 335 nM (active)	inactive	inactive	24.3 µM (active) and 176 nM (active)				10.9 µM (active) and 16.2 µM (active)	inactive	386 nM (active) and 1.39 µM (active)	386 nM (active) and 220 nM (active)	inactive
CC[C@]1(O)C[C@@H]2CN(CCc3c([nH]c4ccccc34)[C@@](C(=O)OC)(c3cc4c(cc3OC)N(C)[C@H]3[C@@](O)(C(=O)OC)[C@H](OC(C)=O)[C@]5(CC)C=CCN6CC[C@]43[C@@H]65)C2)C1	inactive	inactive	inactive	596 nM (active) and 8.41 µM (active)	inactive			0.841 µM (active)	inactive	inactive			0.268 µM (active)						
